RE007 growth inh – less growth of the S. pombe RE007 Vpr strain | S. pombe RE007 Vpr strain, BacTiter-Glo ATP luminescence, 24 h | Potency, µM (titrated, usually from 92.2 µM), inactives show at the top dose activity change, negative = less growth, actives largely listed as inhibitors | actives 0.21% (n = 360,000) | AID 651644; active = well fitted falling curve with a large enough effect; inconclusive = small, poorly fitted or top-dose-only effect; inactive = no such curve, though single readings can be large or run the other way; also: nearly all actives have a fitted effect of over 50% in size
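Fission yeast strain RE007, carrying one chromosomally integrated HIV-1 vpr copy, was seeded at OD 0.01 in PMG+AL medium with 23 nL pinned compound. After 24 h at 30 °C and 99% humidity, viability was read by BacTiter-Glo luminescence.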
FMDV inh – blocks foot and mouth disease virus | FMDV antiviral cell-based qHTS | Potency, µM (highest dose often 57.9 µM), for the others: at the top dose activity change, negative = inhibition, hits mostly inhibitors | actives 1.2% (n = 410,000); calls by dose curve; tested in HEK293T cells; also: read-out not given here; nearly all actives have a fitted effect of over 45% in size
Sm TGR block – S. mansoni TGR enzyme inhibition. actives 3% (n = 360,000). Q962Y6. purified TGR, DTNB reduction, TNB absorbance 405 nm. AID 485364. Potency, µM (titrated, usually from 114 µM), for the others: at the top dose activity change, negative = inhibition, actives largely listed as inhibitors; also: nearly all actives have a fitted effect of over 60% in size
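Kinetic colorimetric format: TGR-catalysed, NADPH-driven DTNB reduction monitored via TNB absorbance. Enzyme dispensed at 20 nM; compound exposure 15 min at room temperature before reaction start.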
Marburg entry inh – blocks Marburg virus binding to or entry into cells; Marburg virus pseudotyped entry inhibition, cell reporter; Potency, µM (top dose mostly 37.8 µM), without a hit: at the top dose activity change, negative = inhibition, actives largely listed as inhibitors; actives 1.8% (n = 300,000); AID 540276; calls by dose curve; tested in HEK293 cells
HCV inhibitor – inhibitors of hepatitis C virus infection | Huh7.5.1 HCVcc-Cre infection, luciferase reporter, 44 h | Potency, µM (titrated, usually from 41.8 µM), for the others: at the highest dose activity change, negative = inhibition, usual class: inhibitors | actives 3.4% (n = 340,000) | AID 651820
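Reporter virus HCVcc-Cre (~0.5 moi) infects cells exposed to compound; seeding density 1,000 cells/well with 4 h settling beforehand. Luminescence, 15 sec read, taken 44 h post-infection following a 15 min RT substrate incubation.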
LASV entry inh – blocks Lassa virus binding to or entry into cells; Lassa virus pseudotype entry inhibition, cell reporter; Potency, µM (doses to about 37.9 µM), inactives show at the highest dose activity change, negative = inhibition, usual class: inhibitors; actives 1.2% (n = 300,000); AID 540256; calls by dose curve; tested in HEK293 cells; also: nearly all actives have a fitted effect of over 50% in size
Numbers without * were called inactive; ? = inconclusive; / = no result given; ! = a repeat was not active; [ ] = remark or other dose. Most compounds without a hit are left out; they make up all but 7.2% or so of the library. Unless noted, calls follow the shape of the dose curve; as a rule, active = well fitted curve in the direction sought with a large enough effect; inconclusive = small, poorly fitted or top-dose-only effect, or another doubt; inactive = no such curve, though single readings can be large; an effect the other way counts as inactive or inconclusive. % is scaled to controls: 0 for no effect and ±100 for the full control effect; potency is read from the fitted curve at half-maximal effect.

SMILES	RE007 growth inh	FMDV inh	Sm TGR block	Marburg entry inh	HCV inhibitor	LASV entry inh
CC1CC(=O)N(CC(=O)Nc2ccc(F)cc2F)c2ccccc2S1 (configuration not stated)	/	-8%	1%	9%[46.1 µM]	/	/
CCOC(=O)c1ccc(NC(=O)CC2OCCN(CC)C2=O)cc1 (configuration not stated)	4.5µM*	2%	25µM*	12%	-1%	-4%
CN1CCc2cc(Cl)c(O)cc2[C@@H](c2ccccc2)C1	5%[18.4 µM]	1.3µM*!	-7%	-10%	-6%	0%
Cc1ccccc1Nc1nc(N)nc(COC(=O)CCS(=O)(=O)c2ccccc2)n1	4%	28%	-13%	?	8%	-4%
COc1cccc(/C=N/NC(=O)c2c(C)nc3ccc(Br)cn23)c1O	6%	-22%	-10%	1.8µM*	4.5µM*	5.2µM*
CCOC(=O)C1CCCN(c2ncnc3c2cnn3-c2cccc(C)c2)C1 (configuration not stated)	12%	?	0%	27%	-18%	-1%
CCN(CC)C(=O)Nc1ccc2c(c1)N(Cc1ccccc1)C(=O)c1ccccc1S2	/	44%	-8%	?	/	-12%[46.1 µM]
Cc1ccc(Cl)c2sc(NC(=O)CS(=O)(=O)c3ccc(Cl)cc3)nc12	/	-16%	0%	/	/	?
COc1ccccc1CC(=O)Nc1ccc2nc(Nc3cccc(Cl)c3)cc(C)c2c1	/	-20%	6%	/	/	3.2µM*
COc1ccc(-n2c(=O)c(-c3ccccc3)nc3cnc(N4CCOCC4)nc32)cc1	/	-2%	/	/	/	/
N#Cc1ccc(CSc2nnc(-c3ccccn3)n2-c2ccccc2)cc1	20%	-10%	2%	?	-1%	?
Cc1nn(C)c(C)c1CN(Cc1nc(CCC(C)C)no1)C(C)C	0%	?	-12%	?	1µM*	?
COc1ccc(Oc2nc3ccccc3n3cccc23)cc1	?	-16%	0%	-22%	11µM*	-7%
CN(C)c1ccc(/C=C2\CCC/C(=C\c3ccccc3)C2=O)cc1	-17%	10%	-26%	-18%	?	?
Cc1ccc(-c2noc(CCC(=O)NCCCN3CCN(c4ccc(F)cc4)CC3)n2)cc1	17%	?	6%	5%	?	-1%
CN=c1scc(C)n1/N=C/c1ccc(O)cc1	-8%	29%	-7%	?	?	?
CC1=C(C(=O)OC2CCCCC2)C(c2ccccc2)NC(=O)N1 (configuration not stated)	-12%	-21%	4%	?	10µM*	?
Cc1ccc(CNC(=O)c2sc3nc4n(c(=O)c3c2C)CCCCC4)cc1	/	-12%	-13%	/	/	-16%[46.1 µM]
CC1CCc2c(sc3nc(C(C)(C)C)nc(N4CCN(C(=O)CCl)CC4)c23)C1 (configuration not stated)	-14%	20µM*	3%	?	?	?
NCCSC1CC(=O)N(c2ccc(Cl)c(Cl)c2)C1=O (configuration not stated)	-56%	26%	63µM*	?	16%	-4%[46.1 µM]
CN(c1ccccc1)S(=O)(=O)c1cccc(C(=O)NCc2ccccc2CN2CCCC2)c1	-5%	-15%	2%	/	?	/
O=c1cc(CO)oc(C(Nc2ccccn2)c2ccsc2)c1O (configuration not stated)	/	/	11µM*	2%	/	/
Clc1cccc(C2Nc3cccc4cccc(c34)N2)c1Cl	-29%	-23%	-12%	?	3%	1%[46.1 µM]
Cc1c(Cl)cccc1NC(=O)Cn1c(=O)nc(-c2ccccc2)c2ccccc21	/	10µM*	2%	/	/	-5%[46.1 µM]
O=C(CN1CCOCC1)N1CCc2ccccc2C(c2ccccc2)C1 (configuration not stated)	0%	-7%	-29%	?	0%	2%
SMILES	RE007 growth inh	FMDV inh	Sm TGR block	Marburg entry inh	HCV inhibitor	LASV entry inh
CCc1ccc(CNC(=O)CN2C(=O)CSc3ccc(S(=O)(=O)N4CCOCC4)cc32)cc1	/	-13%	-1%	/	/	2%[46.1 µM]
COC(=O)c1sccc1S(=O)(=O)N(CC(=O)Nc1cccc(C)c1C)c1ccc(C)c(C)c1	/	-16%	3%	/	/	-29%[46.1 µM]
CCOc1cc(/C=C(/C#N)c2nc3ccccc3[nH]2)ccc1Oc1ccc([N+](=O)[O-])cn1	-8%	/	-1%	?	?	?
CCCc1cc(-c2ccc(O)c(OCC)c2)c(C#N)c(N)n1	10%	-17%	6%	-12%	?	10%
CC(C)CCN(C(=O)Cc1ccc(Cl)c(Cl)c1)c1c(N)n(Cc2ccccc2)c(=O)[nH]c1=O	-4%	?	-2%	2%	10µM*	?
C[C@@H]1CN([C@H](C)CO)S(=O)(=O)c2ccc(-c3ccc(C(=O)N(C)C)cc3)cc2O[C@H]1CN(C)C(=O)Cc1ccccn1	-1%	-24%	/	/	/	/
CCOc1ccc(-n2nc3ccc(NC(=O)c4ccc5c(c4)OCCO5)cc3n2)cc1	0%	/	-2%	?	6.3µM*	?
Cc1ccc(NC(=O)c2ccc(Nc3c([N+](=O)[O-])cc([N+](=O)[O-])cc3[N+](=O)[O-])cc2)cc1	0%	13µM*	9%	10µM*	10µM*	?
COc1ccc(CC(=O)Nc2cccc(/C(C)=N/NC(=O)C3(C)CC3(Br)Br)c2)cc1 (configuration not stated)	7%	-21%	-2%	/	10µM*	/
O=C1CC(N(CCc2ccccc2)C(=S)Nc2cc(Cl)ccc2Cl)C(=O)N1c1c(Cl)cccc1Cl (configuration not stated)	-12%	14%	1%	13µM*	?	?
COc1ccc(-c2oc3ncnc(NCCCN4CCOCC4)c3c2-c2ccc(OC)cc2)cc1	-17%	?	1%	?	2.8µM*	-32%
Cc1ccc(N2C(=O)CC(Nc3ccccc3)C2=O)cc1 (configuration not stated)	-7%	/	-20%	16%	8%	10%
Cc1ccc(-c2nn(-c3ccccc3)cc2C2SCC(=O)N2Cc2ccccc2)o1 (configuration not stated)	2%	?	11µM*	7%	?	/
Cc1ccc(CNC(=O)C2CCN(S(=O)(=O)c3ccc4c(c3)CC(C)N4C(=O)C3CCC3)CC2)o1 (configuration not stated)	-12%	?	40µM*	/	-20%	/
CCCCCCn1c2c(c(=N)c3c1CCC3)CCC2	-9%	?	1%	8.2µM*	10µM*	3.7µM*
CCOC(=O)c1c(-c2ccccc2)csc1NC(=O)c1cc(-c2ccc(F)cc2)on1	/	-13%	2%	-13%[46.1 µM]	/	2%[46.1 µM]
O=C(CSc1nnc(-c2ccccc2)c(-c2ccccc2)n1)NC1CCCCC1	/	-10%	-13%	/	/	0%[46.1 µM]
CC(=O)c1ccc(F)c(-c2cc(C)cc3c2OC(CNC(=O)Cn2nc(C)nc2C)C3)c1 (configuration not stated)	/	-13%	/	/	/	/
